These results are taken from the supplement of paper PMC12297408.

Counter-ions that a name gives are not always drawn. Unmarked numbers belong to inactive results.

The assay has as its system Plasmodium falciparum NF54/iGP1_RE9H ulg8 stage V gametocytes. The assay is described as follows: gametocyte viability (luciferase signal relative to DMSO control) (% of DMSO control); higher = less gametocytocidal activity, active = 50 or less. The conditions noted are these: exposure time: 72 h. Here is the method:
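Synchronous P. falciparum NF54/iGP1_RE9H ulg8 mature stage V gametocytes (day 12) were exposed to Cayman Epigenetics Screening Library compounds at 10 µM or 1 µM for 72 h at 37 °C. Viability was read as RE9H luciferase bioluminescence, normalised to DMSO plate controls (100%); 50 µM methylene blue was the positive control.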

For `COc1cc(OC)c2c(=O)[nH]c(-c3cc(C)c(OCCO)c(C)c3)nc2c1`, the gametocyte viability is, setting by setting: (concentration: 1 µM) 94.1; (concentration: 10 µM) 92.5.

Take `C/C(=N\NC(=O)c1cccc(S(=O)(=O)N2CCOCC2)c1)c1cc(Cl)ccc1O`: the gametocyte viability by setting is: (concentration: 1 µM) 89.1; (concentration: 10 µM) 85.8.

Turning to `CCCCNNC(=O)c1ccc(Br)cc1`, the gametocyte viability is, setting by setting: (concentration: 1 µM) 84; (concentration: 10 µM) 56.1.

In the case of `Cn1cc(CNCC2CCN(c3ncc(C(=O)NO)cn3)CC2)c2ccccc21`, the gametocyte viability is 62 (concentration: 1 µM) and 66.3 (concentration: 10 µM).

Regarding `Nc1cc(F)ccc1NC(=O)c1ccc(CNC(=O)/C=C/c2cccnc2)cc1` [Chidamide], the gametocyte viability reads like this: (concentration: 1 µM) 92.7; (concentration: 10 µM) 93.4.

Take `CCOC(=O)NNc1nncc2ccccc12` [Todralazine (hydrochloride)]: the gametocyte viability is 89.5 (concentration: 1 µM) and 89.1 (concentration: 10 µM).

Turning to `O=C(O)c1ccc(CN2CCC(CN[C@@H]3C[C@H]3c3ccccc3)CC2)cc1`, the gametocyte viability is, setting by setting: (concentration: 1 µM) 86.7; (concentration: 10 µM) 88.4.

With `Cc1ccc(-n2sc3ccccc3c2=O)cc1`, the gametocyte viability was 90.8 (concentration: 1 µM) and 59.8 (concentration: 10 µM).

For the compound `CNCCN(C)Cc1c[nH]nc1-c1ccc(O[C@H]2C[C@H](OCCC3CCOCC3)C2)cc1`, the gametocyte viability was 85.5 (concentration: 1 µM) and 82.4 (concentration: 10 µM).

`CCCNNC(=O)c1ccc(CNC(=O)/C=C/c2ccccc2)cc1` [HDAC3 Inhibitor]: the gametocyte viability is 83.6 (concentration: 1 µM) and 93.8 (concentration: 10 µM).

Regarding `CCCCCCCCCCCCCCCc1cccc(O)c1C(=O)O` [Anacardic Acid], the gametocyte viability is, setting by setting: (concentration: 1 µM) 84.7; (concentration: 10 µM) 82.9.

As to `Nc1ccccc1NC(=O)c1ccc(CNc2nccc(-c3cccnc3)n2)cc1` [Mocetinostat], the gametocyte viability (concentration: 1 µM) is 89.7 and the gametocyte viability (concentration: 10 µM) is 88.2.

As for `Cc1noc(C)c1-c1ccc(-c2nc3cnccn3c2NC(C)(C)C)cc1`, the gametocyte viability runs as follows: (concentration: 1 µM) 84.1; (concentration: 10 µM) 64.8.

With `COc1cc2nc(N3CCCN(C)CC3)nc(NC3CCN(Cc4ccccc4)CC3)c2cc1OC`, the gametocyte viability is, setting by setting: (concentration: 1 µM) 71; (concentration: 10 µM) 23.3 (active).

`O=C(NO)c1ccc(CC(=O)N(CCO)c2ccccc2)cc1`: the gametocyte viability was 88.9 (concentration: 1 µM) and 93.5 (concentration: 10 µM).

Consider `O=C(CCCCCCC(=O)Nc1ccc(I)cc1)NO` [4-iodo-SAHA], for which the gametocyte viability was 88.3 (concentration: 1 µM) and 67.2 (concentration: 10 µM).

Consider `O=C(/C=C/c1cccc(C(=O)NO)c1)NO`, for which the gametocyte viability reads like this: (concentration: 1 µM) 89.2; (concentration: 10 µM) 75.4.

Take `N[C@H]1CC[C@H](N[C@@H]2C[C@H]2c2ccccc2)CC1`: the gametocyte viability is, setting by setting: (concentration: 1 µM) 74.5; (concentration: 10 µM) 70.7.

Consider `COc1cc2c(cc1OCCCN1CCCC1)N=C(N)C21CCC1`, for which the gametocyte viability runs as follows: (concentration: 1 µM) 89.9; (concentration: 10 µM) 93.7.

Take `O=C(CCCCCCC(=O)Nc1cccnc1)NO` [Pyroxamide]: the gametocyte viability reads like this: (concentration: 1 µM) 90.7; (concentration: 10 µM) 63.8.

Turning to `Cn1cccc1C(=O)N1CCc2cc(C(=O)NO)ccc2C1` [HDAC6 Inhibitor], the gametocyte viability by setting is: (concentration: 1 µM) 87; (concentration: 10 µM) 91.2.

As for `COc1cc2c(cc1NS(=O)(=O)c1ccc(Br)cc1C)n(C)c(=O)n2C`, the gametocyte viability reads like this: (concentration: 1 µM) 89; (concentration: 10 µM) 86.4.

Turning to `CC(=O)Nc1ccc(NC(=S)NC(=O)c2ccc(C(C)(C)C)cc2)cc1` [Tenovin-1], the gametocyte viability (concentration: 1 µM) is 81.3 and the gametocyte viability (concentration: 10 µM) is 81.9.

Turning to `COc1cc2c(NC3CCN(CC4CCCCC4)CC3)nc(N3CCCN(C(C)C)CC3)nc2cc1OCCCN1CCCCC1`, the gametocyte viability (concentration: 1 µM) is 60.9 and the gametocyte viability (concentration: 10 µM) was 14.7 (active).

As to `Nc1cc(F)ccc1NC(=O)/C=C/c1cnn(C/C=C/c2ccccc2)c1`, the gametocyte viability was 98 (concentration: 1 µM) and 91.8 (concentration: 10 µM).

In the case of `O=C(NO)c1cccc(C(=O)NCCc2ccccc2)c1`, the gametocyte viability was 98.3 (concentration: 1 µM) and 64.6 (concentration: 10 µM).

Consider `CCn1c2ccccc2c2cc(CNCc3ccccc3OC)ccc21` [HLCL-61 (hydrochloride)], for which the gametocyte viability runs as follows: (concentration: 1 µM) 85; (concentration: 10 µM) 94.

As for `CCCC(=O)[O-].[Na+]` [Sodium Butyrate], the gametocyte viability was 83.8 (concentration: 1 µM) and 84.7 (concentration: 10 µM).

Consider `COC(=O)c1ccc2c(c1)nc(NC(=O)c1ccccc1)n2CCCc1ccccc1`, for which the gametocyte viability is 86.9 (concentration: 1 µM) and 54.7 (concentration: 10 µM).

On to `Cn1c(=O)cc(C(=O)Nc2ccc3c(c2)OCCO3)c2ccccc21`, for which the gametocyte viability runs as follows: (concentration: 1 µM) 82.8; (concentration: 10 µM) 86.7.

For `O=C(Cc1ccccc1)Nc1ccc2oc(-c3ccc(Cl)cc3Cl)nc2c1`, the gametocyte viability was 80.3 (concentration: 1 µM) and 51.9 (concentration: 10 µM).

`CC(C)(C)c1ccc(C(=O)NC(=S)Nc2ccc(N)cc2)cc1` [Tenovin-3]: the gametocyte viability (concentration: 1 µM) was 92.2 and the gametocyte viability (concentration: 10 µM) was 79.2.

`CC1CC/C(=N\Nc2nc(-c3ccc(Cl)cc3)cs2)C1` (centres undefined) [CPTH6 (hydrobromide)]: the gametocyte viability runs as follows: (concentration: 1 µM) 86.6; (concentration: 10 µM) 82.2.

On to `Nc1ccccc1NC(=O)c1cnccn1`, for which the gametocyte viability is 96.3 (concentration: 1 µM) and 89.4 (concentration: 10 µM).

`N[C@H]1C[C@@H]1c1ccc(-c2cccc(O)c2)cc1`: the gametocyte viability runs as follows: (concentration: 1 µM) 92.2; (concentration: 10 µM) 79.4.

On to `Nc1ncnc2c1ncn2[C@@H]1O[C@H](C[C@@H](N)CC[C@H](N)C(=O)O)[C@@H](O)[C@H]1O` [Sinefungin], for which the gametocyte viability reads like this: (concentration: 1 µM) 88.5; (concentration: 10 µM) 85.6.

In the case of `CCC(CC)(NC(=O)C(C)C)C(=O)N[C@@H](CCCN=C(N)N)C(=O)NC1(C(=O)NC(c2ccc(F)cc2)c2ccc(F)cc2)CCCC1`, the gametocyte viability by setting is: (concentration: 1 µM) 82.6; (concentration: 10 µM) 82.6.

Regarding `CC(C)Oc1ccc(-c2c[nH]cc2CN(C)CCN)cc1` [MS023 (hydrochloride)], the gametocyte viability was 64.4 (concentration: 1 µM) and 30.3 (active) (concentration: 10 µM).

For the compound `COc1cccc2c1c(O)c(C(=O)N(C)c1ccc(C(F)(F)F)cc1)c(=O)n2C` [Tasquinimod], the gametocyte viability was 83.1 (concentration: 1 µM) and 82.9 (concentration: 10 µM).

For the compound `CC1(C)C(=O)NC2=C1C(=O)C(=O)c1ccccc12`, the gametocyte viability (concentration: 1 µM) was 88.9 and the gametocyte viability (concentration: 10 µM) was 85.2.

On to `O=C1/C(=C/c2ccc(O)c(Br)c2)CCC/C1=C\c1ccc(O)c(Br)c1` [HAT Inhibitor II], for which the gametocyte viability was 89.2 (concentration: 1 µM) and 83.2 (concentration: 10 µM).

With `O=C1CCc2c(ccc3ccccc23)O1` [Splitomicin], the gametocyte viability is 86.2 (concentration: 1 µM) and 80.9 (concentration: 10 µM).

In the case of `O=C(NC[C@H](O)CN1CCc2ccccc2C1)c1cc(NC2COC2)ncn1`, the gametocyte viability reads like this: (concentration: 1 µM) 90; (concentration: 10 µM) 89.1.

Regarding `CCC(=O)N1CCOc2c(cc(-c3ccc(OC)c(OC)c3)cc2OC[C@H]2CCCN(C)C2)C1` [I-CBP112 (hydrochloride)], the gametocyte viability is 84.5 (concentration: 1 µM) and 86.9 (concentration: 10 µM).

As for `Cc1cc(Nc2ccc(NC(=O)c3ccc(Nc4ccnc5ccccc45)cc3)cc2)nc(N)n1`, the gametocyte viability by setting is: (concentration: 1 µM) 31.4 (active); (concentration: 10 µM) 2.18 (active).

Turning to `CC(C)N(CCCNC(=O)Nc1ccc(C(C)(C)C)cc1)C[C@H]1O[C@@H](n2ccc3c(N)ncnc32)[C@H](O)[C@@H]1O`, the gametocyte viability is, setting by setting: (concentration: 1 µM) 94.6; (concentration: 10 µM) 94.1.

As for `CC(NC(=O)c1ccccc1/N=C/c1c(O)ccc2ccccc12)c1ccccc1` (centres undefined) [Sirtinol], the gametocyte viability reads like this: (concentration: 1 µM) 102; (concentration: 10 µM) 95.

With `COc1cc(C#N)ccc1S(=O)(=O)Nc1ccc2c(c1)cc(C)c(=O)n2C`, the gametocyte viability by setting is: (concentration: 1 µM) 86.6; (concentration: 10 µM) 91.4.

Consider `CCN(c1cc(-c2ccc(CN3CCOCC3)cc2)cc(C(=O)NCc2c(C)cc(C)[nH]c2=O)c1C)C1CCOCC1`, for which the gametocyte viability by setting is: (concentration: 1 µM) 95.1; (concentration: 10 µM) 93.

With `Cc1ccc(NC2=CC(=O)c3sc(C)nc3C2=O)cc1` [Ryuvidine], the gametocyte viability (concentration: 1 µM) is 59.2 and the gametocyte viability (concentration: 10 µM) is 19.2 (active).

In the case of `COc1ccccc1C(=O)Nc1cc2c(cc1N1CCNC[C@H]1C)n(C)c(=O)n2C`, the gametocyte viability is 88.2 (concentration: 1 µM) and 93.7 (concentration: 10 µM).

Regarding `CC(=O)SCC(=O)c1ccc(NS(=O)(=O)c2ccc(OCCCN(C)C)cc2)nc1`, the gametocyte viability was 83.8 (concentration: 1 µM) and 85.4 (concentration: 10 µM).

Take `CC(/C=C/C(=O)NO)=C\[C@@H](C)C(=O)c1ccc(N(C)C)cc1` [Trichostatin A]: the gametocyte viability by setting is: (concentration: 1 µM) 53.7; (concentration: 10 µM) 35.4 (active).

On to `CCCCCOc1ccc(/C=C\c2cccc(O)c2C(=O)O)cc1`, for which the gametocyte viability runs as follows: (concentration: 1 µM) 87.3; (concentration: 10 µM) 88.4.

On to `O=C(O)c1ccc(O)c2ncccc12`, for which the gametocyte viability is, setting by setting: (concentration: 1 µM) 90.6; (concentration: 10 µM) 84.3.

As to `NC(=O)[C@H](CCCN=C(N)CF)NC(=O)c1ccccc1` [F-Amidine (trifluoroacetate salt)], the gametocyte viability was 103 (concentration: 1 µM) and 95.9 (concentration: 10 µM).

For `COC(=O)c1ccc(N2CCN(C)CC2)c(NC(=O)c2cccc(OC)c2)c1`, the gametocyte viability runs as follows: (concentration: 1 µM) 85.8; (concentration: 10 µM) 82.1.

On to `O=C(c1cncc(Br)c1)N1CCC(N2CCCC2)CC1`, for which the gametocyte viability by setting is: (concentration: 1 µM) 86.5; (concentration: 10 µM) 91.4.

`CC(C)N(CCCNC(=O)Nc1ccc(C(C)(C)C)cc1)C[C@H]1O[C@@H](n2cc(Br)c3c(N)ncnc32)[C@H](O)[C@@H]1O`: the gametocyte viability by setting is: (concentration: 1 µM) 88; (concentration: 10 µM) 49.3 (active).

Turning to `CN1CCN(c2ccc(-c3cccc(CN4CCOCC4)c3)cc2NC(=O)c2c[nH]c(=O)cc2C(F)(F)F)CC1`, the gametocyte viability (concentration: 1 µM) was 89.4 and the gametocyte viability (concentration: 10 µM) was 94.1.

As for `C=C1C(=O)O[C@@H](CCC)[C@@H]1C(=O)O` [Butyrolactone 3], the gametocyte viability runs as follows: (concentration: 1 µM) 97.4; (concentration: 10 µM) 89.9.

`CN=C(NC)NCCCNCCCNCCCNC(=NC)NC` [Lysine-specific Demethylase Inhibitor (1C) (hydrochloride)]: the gametocyte viability (concentration: 1 µM) was 85.5 and the gametocyte viability (concentration: 10 µM) was 81.1.

For `C#Cc1cccc(Nc2ncnc3cc(OC)c(OCCCCCCC(=O)NO)cc23)c1`, the gametocyte viability by setting is: (concentration: 1 µM) 58.7; (concentration: 10 µM) 56.7.

On to `CN1CCC(=C2c3ccccc3C=Cc3ccccc32)CC1` [Cyproheptadine (hydrochloride hydrate)], for which the gametocyte viability is 88.2 (concentration: 1 µM) and 86.6 (concentration: 10 µM).

Take `CN1CCN(C(=O)CNC2CC2c2ccc(OCc3ccccc3)cc2)CC1` (centres undefined) [RN-1 (hydrochloride)]: the gametocyte viability (concentration: 1 µM) was 89.1 and the gametocyte viability (concentration: 10 µM) was 72.8.

Consider `CCCc1cc2c(N3CCN(C4=NCC(C)(C)S4)CC3)ncnc2s1` [MI-2 (hydrochloride)], for which the gametocyte viability (concentration: 1 µM) is 80.6 and the gametocyte viability (concentration: 10 µM) was 63.3.

For `CN(C)c1ccc(C(=O)NCCCCCC(=O)NO)cc1`, the gametocyte viability (concentration: 1 µM) is 76.2 and the gametocyte viability (concentration: 10 µM) is 52.
